Hits are enriched below; roughly 21% of the tested compounds scored in any of these assays.
IL-1B inflam inh – inflammasome signaling inhibition, IL-1 beta readout. THP-1 LPS/ATP IL-1B secretion, AlphaLISA, 16 h; stronger effect = lower value. activity change, % at 57.5 µM. hit rate 4.7% among 360,000. AID 743279; in the data active = activity change below about -50%; inconclusive = mostly about -30% to -49%
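Secreted IL-1B measured by AlphaLISA bead assay after 16 h compound exposure of THP-1 cells; compounds (final up to 57.5 uM) added 1 h before LPS (250 ng/mL) and ATP (1.25 mM) stimulation; lower signal means less secretion.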
RORgamma inh – blocks mouse ROR gamma transcriptional activity | Drosophila S2 Gal4-RORgamma UAS-luciferase reporter, 20 h | Potency, µM (titrated, usually from 53.6 µM), for the others: at the highest dose activity change, negative = inhibition, most hits filed as inhibitors | hit rate 5.4% among 310,000; also: potency is read from the fitted curve at half-maximal effect; nearly all actives have a fitted effect of over 60% in size
Target sequence (P51450 whole entry, looked up, the tested form may be a part): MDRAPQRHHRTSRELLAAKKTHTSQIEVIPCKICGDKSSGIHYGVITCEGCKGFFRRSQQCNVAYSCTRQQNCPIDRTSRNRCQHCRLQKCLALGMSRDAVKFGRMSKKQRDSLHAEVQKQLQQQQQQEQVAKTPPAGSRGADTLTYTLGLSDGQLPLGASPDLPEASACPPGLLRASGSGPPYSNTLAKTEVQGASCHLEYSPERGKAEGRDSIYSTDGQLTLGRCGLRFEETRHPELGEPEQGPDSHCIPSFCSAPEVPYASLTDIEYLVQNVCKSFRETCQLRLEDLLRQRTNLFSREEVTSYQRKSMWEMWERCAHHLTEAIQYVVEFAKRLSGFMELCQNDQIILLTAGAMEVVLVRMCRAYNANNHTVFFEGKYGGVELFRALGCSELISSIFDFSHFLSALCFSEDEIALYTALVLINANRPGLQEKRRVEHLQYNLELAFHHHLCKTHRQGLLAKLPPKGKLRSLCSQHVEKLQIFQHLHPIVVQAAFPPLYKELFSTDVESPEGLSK
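Luminescence from a UAS-regulated Photinus luciferase reporter in stably transfected Drosophila Schneider cells is measured; decreased signal marks ROR gamma inhibition. Fusion expression is induced by 700 uM copper sulfate for 20 hr.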
ELG1 repair inh – ELG1-dependent DNA repair inhibition; AID 504467; HEK293T ELG1-luciferase reporter, luminescence, 16 h; DNA damage induced by 5-fluorouridine; hit rate 2.3% among 330,000; Potency, µM (doses to about 46.1 µM), inactives show at the highest dose activity change, negative = inhibition, hits mostly inhibitors; also: potency is read from the fitted curve at half-maximal effect; nearly all actives have a fitted effect of over 55% in size
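In this reporter screen, reduction of luminescence relative to DMSO vehicle indicated activity. Compounds and 5-fluorouridine were added together to 2,000 cells per well, incubated for 16 hr at 37 °C, then developed with ONE-Glo.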
Gal4-VP16 FLuc – counter-screen for ROR gamma inhibitors: Gal4-VP16 reporter; Drosophila S2 Gal4-VP16 UAS-luciferase, luminescence, 20 h; Potency, µM (series often up to 53.6 µM), inactives show top-dose activity, negative = inhibition, usual class: inhibitors; hit rate 3.5% among 310,000;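 also: Gal4-VP16 expression switched on by copper sulfate through the metallothionein promoter; potency is read from the fitted curve at half-maximal effect; nearly all actives have a fitted effect of over 50% in size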
TDP1 cell CPT – DT40-hTDP1 cell growth loss with CPT. chicken DT40 Tdp1-/-;hTDP1 cells + 20 nM CPT, ATP luminescence, 48 h. Potency, µM (titrated, usually from 46.2 µM), inactives show at the top dose activity change, negative = growth inhibition, usual class: inhibitors. hit rate 12% among 420,000. AID 686979; also: potency is read from the fitted curve at half-maximal effect; nearly all actives have a fitted effect of over 55% in size
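Chicken DT40 Tdp1-/- cells complemented with human TDP1, 400 cells/well, exposed to compounds plus 20 nM camptothecin for at least 48 h at 37 C; viability read as ATP content by CellTiter-Glo luminescence.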
DT40 TDP1 no CPT – qHTS for Inhibitors of human tyrosyl-DNA phosphodiesterase 1 (TDP1): qHTS in cells in absence of CPT. hit rate 15% among 420,000. DT40 Tdp1-/- hTDP1 cells, no CPT, ATP luminescence, 48 h. Potency, µM (doses to about 46.2 µM), inactives show top-dose activity change, negative = growth inhibition, most hits filed as inhibitors; also: potency is read from the fitted curve at half-maximal effect; nearly all actives have a fitted effect of over 55% in size
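DT40 Tdp1-/-;hTDP1 cells, no CPT (DMSO vehicle only), 400 cells/well; compounds pin-transferred; ≥48 hr, 37 °C; CellTiter-Glo 30 min RT dark, luminescence read.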
Active calls of the source: *; i = inactive; ? = inconclusive; . = no result given; [ ] = dose if it differs, or a comment. Unless noted, calls follow the shape of the dose curve; as a rule, active = well fitted curve in the direction sought with a large enough effect; inconclusive = small, poorly fitted or top-dose-only effect, or another doubt; inactive = no such curve, though single readings can be large; an effect the other way counts as inactive or inconclusive. % is scaled to controls: 0 for no effect and ±100 for the full control effect.

SMILES	IL-1B inflam inh	RORgamma inh	ELG1 repair inh	Gal4-VP16 FLuc	TDP1 cell CPT	DT40 TDP1 no CPT
Cc1cc(NC(=O)Cn2c(=O)nc(-c3ccccc3F)c3cc(Cl)ccc32)ccc1Br	.	.	.	.	-22%	?
c1csc(CNc2nc(CN3CCCC(c4nc5ccccc5o4)C3)nc3ccccc23)c1 (configuration not stated)	.	.	.	.	11%[9.04 µM]	?
CN(C)Cc1cc(O)c(CN(C)C)cc1O	7	-19%	13%	-1%	2.6µM*	3.7µM*
COc1ccc(-c2cc(C(F)(F)F)n3nc(C(=O)N4CCCCC4)cc3n2)cc1OC	?	20%	?	-11%	18µM*	18µM*
CCOCCCNC(=O)Cn1nc(C)n2c(cc3cc(C)ccc32)c1=O	.	.	.	.	1%	-9%
COc1ccc(C/C(C)=N/NS(=O)(=O)c2ccc(Br)cc2)cc1	11	10µM*	?	?	-16%	9%
Cc1cc(-n2c(SCC(=O)Nc3ccc(Br)cc3)nc3n[nH]c(C)c3c2=N)ccc1Cl	16	?	2%	20µM*	?	?
Cc1cccc(CN2CCC(C(=O)Nc3cccc(-c4cccc(F)c4)c3)CC2)n1	?	7.1µM*	?	?	8.2µM*	2.9µM*
O=C(CN1CCN(S(=O)(=O)c2ccccc2)CC1)NCCc1ccccc1	i	37%	-8%	4%	-4%	-13%
CCOc1cccc(/C=N/N=C/c2cccc(OCC)c2O)c1O	3	-15%	24%	-10%	-11%	-1%
Cn1cccc1C(=O)N1CCC2(CC1)CN(C(=O)Nc1ccccc1)C2	.	12%	.	1%	12%	-21%
Cc1cc(NC(=O)c2cc([N+](=O)[O-])ccc2Cl)no1	?	14%	6%	-2%	?	16µM*
CCNc1ncc2nc(-c3ccccc3)c(=O)n(-c3ccc(OC)cc3)c2n1	.	-4%	.	5%	7.3µM*	0.52µM*
Cc1ccc2c(c1)nnn2C1CCN(CC(=O)N(c2ccccc2)c2ccccc2)CC1	?	1%	16µM*	0%	13µM*	13µM*
C=CCOC(=O)C(C#N)c1nc2ccccc2nc1N1CCN(Cc2ccc3c(c2)OCO3)CC1 (configuration not stated)	-52*	0%	16µM*	-4%	?	?
NS(=O)(=O)c1ccc(CCNC(=O)CSc2nnc3ccccn23)cc1	9	36%	-8%	6%	-3%	7%
O=C(O)c1cc([N+](=O)[O-])c(Sc2nc3ccccc3[nH]2)c([N+](=O)[O-])c1	-7	?	8%	3%	-18%	-15%
COc1ccc(OC)c(Nc2ncnc3c2nc2n3CCCC2)c1	.	.	.	.	9.2µM*	?
CC1CCCCN1CCCOC(=O)c1ccccc1 (configuration not stated)	.	28%	.	10%	-6%	3%
COc1ccc(NC(=O)COC(=O)c2ccc(OC)c(S(=O)(=O)N3CCCC3)c2)cc1OC	32	.	?	.	?	?
COc1ccc(C(=O)n2cc(C(C)=O)c3ccccc32)cc1	-5	-20%	-26%	-10%	10µM*	15µM*
Cc1ccc2cc(C3CC(c4ccco4)=NN3C(=O)CCC(=O)O)c(Cl)nc2c1 (configuration not stated)	-5	-9%	-13%	?	?	16µM*
COc1cccc(/C=N/n2c(-c3ccco3)nc3ccccc3c2=O)c1	2	?	18µM*	?	?	18µM*
NC(=O)c1cccc(N=Cc2cc(Cl)cc(Cl)c2O)c1	91	4%	-7%	8%[10 µM]	-30%	-20%
Cc1ccc(-n2c(=O)c3c(c4cc(C)ccc4n3C)n(CC(=O)Nc3cc(C)cc(C)c3)c2=O)cc1	.	.	.	.	1%	-14%
SMILES	IL-1B inflam inh	RORgamma inh	ELG1 repair inh	Gal4-VP16 FLuc	TDP1 cell CPT	DT40 TDP1 no CPT
FC(F)(F)c1cnc(COc2cc(Cl)cc(Cl)c2)c(Cl)c1	-74*	1%	?	1%	-20%	-29%
COCCNC(=O)CSc1nc2ccccc2c(=O)n1-c1cccc(OC)c1	0	9%	1%	5%[0.365 µM]	-20%	-17%
c1ccc2c(C[C@@H]3CNCCN3CCCCC3CCCCC3)cccc2c1	-16	.	?	.	?	?
CCCCCC(=O)Nc1nc(C)c(-c2csc(Nc3cc(OC)ccc3OC)n2)s1	35	0%	?	-11%	4.1µM*	2.9µM*
CCN(c1ccccc1)S(=O)(=O)c1ccc(Oc2ccc(C(C)=O)cc2OC)nc1	14	.	?	.	?	16µM*
Cc1ccc(NC(=O)NCC2CC2(Cl)Cl)cc1 (configuration not stated)	-2	3%	?	1%	-17%	10%
CCCCC1(C)NC(=O)N(CC(=O)Nc2cc(S(=O)(=O)N3CCOCC3)ccc2Cl)C1=O (configuration not stated)	10	.	6%	.	-7%	-11%
c1csc(CNc2ccnc(-c3ccc4c(c3)OCO4)n2)c1	.	-118%	.	2%	?	?
COc1ccc(C)cc1S(=O)(=O)N1CCCC(C(=O)NC2CC2)C1 (configuration not stated)	10	-23%	-5%	-4%	16%	2%
COc1ccccc1N1CCN(C(=O)c2ccncc2)CC1	16	-11%	-2%	1%	-9%	?
CON(C)C(=O)C[C@@H]1C[C@H](OC(=O)c2ccc([N+](=O)[O-])cc2)CN1C(=O)OC(C)(C)C	-1	.	12%	.	-21%	?
CC1CCc2c(sc(NC(=O)CCC(=O)O)c2C(=O)NC2CC2)C1 (configuration not stated)	4	4%	-3%	-8%	?	-13%
Cn1c(C(=O)NCc2ccc(F)cc2)cc2cc(S(=O)(=O)N3CCCCC3)ccc21	.	.	.	.	23µM*	12µM*
CC[C@]12c3[nH]c4cc(-c5ccco5)ccc4c3CCN1C(=O)[C@@H](CC(=O)NC(C)(C)C)C[C@@H]2C(=O)N1CCN(C(=O)c2ccco2)CC1	1	.	-24%	.	23µM*	15µM*
O=C(C1CCN(C2CC(=O)N(c3cccc(Cl)c3)C2=O)CC1)N1CCCC1 (configuration not stated)	2	-9%	10%	-12%	16µM*	?

Bioassay records as filed in PubChem.
